Measurements taken from PubChem BioAssay (NCI).
This is part of a sample that, as a whole, favours compounds with a hit. Of some 83,000 tested, about 20% had one in any assay.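 Note: values are percent growth. 100 is the growth of untreated cells, values between 100 and 0 indicate rising inhibition; between -100 and 0 indicates cell death.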 Calls of active or inactive are those of the source. The calls were made as follows: active = growth percent below 10; inactive = the rest.

System: HL-60(TB) leukemia
Assay: NCI-60 one-dose screen, 48 h (100 = growth as untreated, 0 = no growth, -100 = all killed)
Conditions: 10 µM unless noted

Row | Compound | growth
1 | Cn1c(/C=C/[N+](=O)[O-])cc2ccccc21 | 53.4% (inactive)
2 | CCN1C(=O)N(CC)C2C1NC(=S)N2/N=C/C=C/c1ccccc1OC (configuration not stated) | -20.8% (active)
3 | O=C1OC2C(I)C3CC2C1C3c1ccccc1 (configuration not stated) | 85.7% (inactive)
4 | CC1O[C@@H](OC2[C@H](OC(=O)/C=C/c3ccc(O)c(O)c3)C(COC3O[C@H](C)C(O)C(O)[C@@H]3O)O[C@@H](OCCc3ccc(O)c(O)c3)[C@H]2O)[C@@H](O)C(O)[C@H]1O (some centres not stated) | 103% (inactive)
5 | Cc1cn(-c2cccc(NC(=O)c3ccc(C)c(Nc4nccc(-c5cccnc5)n4)c3)c2)cn1 | 10.4% (inactive)
6 | Cc1nc(NC(=O)COc2ccc(/C=C3\Cc4ccc(Cl)cc4C3=O)cc2)sc1C | 86.5% (inactive)
7 | NC(CSC(c1ccccc1)(c1ccccc1)c1ccc2c(c1)OCO2)C(=O)O (configuration not stated) | -26.2% (active)
8 | O=C(Nc1ccc2ncnc(Nc3ccc(Oc4cccc(F)c4)c(Cl)c3)c2c1)c1ccc(CN2CCOCC2)cc1 | -11.3% (active)
9 | CN(C)c1ccc(-c2c(C#N)c(N)n3nc(N)c(C#N)c3c2C#N)cc1 | 95.7% (inactive)
10 | CCN(C(=O)Nc1ccccc1Cl)c1ccccc1 | 113% (inactive)
11 | O=C(O)c1ccc(NCc2cn(-c3ccc(C(F)(F)F)cc3)nc2-c2ccc(C(=O)O)cc2)cc1 | 104% (inactive)
12 | Cc1cnc(C(=O)Nc2nc3ccc(S(=O)(=O)Nc4ccc(C(C)(C)C)cc4)cc3[nH]2)cn1 | -18.2% (active)
13 | CC(=O)C1=C(O)C=C2Oc3c(C(=O)/C=C/c4cc(C(F)(F)F)cc(C(F)(F)F)c4)c(O)c(C)c(O)c3[C@]2(C)C1=O | -35.2% (active)
14 | CN1CCN(CCOc2ccc(-c3cnc4c(-c5ccc(F)cc5)cnn4c3)cc2)CC1 | 2.46% (active)
15 | Cc1nn(-c2ccc(F)cc2)c2ncnc(Oc3ccc(NC(=O)Nc4ccc(Cl)c(C(F)(F)F)c4)cc3)c12 | 99% (inactive)
16 | CC(=O)Nc1ccc(/C=N/N2CCCCCC2)cc1 | 95.1% (inactive)
17 | O=C1Nc2ccccc2/C1=C/C(=N/c1nnc(-c2ccc(Cl)cc2)s1)c1ccccc1 | -31.8% (active)
18 | CCOC(=O)Cn1nnc(-c2ccc(OCc3ccccc3F)cc2)n1 | 102% (inactive)
19 | O=C(Nc1ccccc1[N+](=O)[O-])c1ccc(Cl)c(Cl)c1 | 90.2% (inactive)

Row | Compound | growth
20 | CCOC(=O)CCC(=O)P(=O)(O)O | 9.71% (active)
21 | CCCCCCCCCCN1CC2CCCCC2C1 (configuration not stated) | 68.5% (inactive)
22 | COc1ccc(/C=N/NC(=O)c2cnn3c2NC(c2ccccc2)C3)cc1OC1CCCC1 (configuration not stated) | 101% (inactive)
23 | Cn1c2c(c3ccccc31)CCN1C[C@@H]3CCCC[C@H]3C[C@@H]21 | 2.52% (active)
24 | O=C(C[C@@H](C(=O)NCc1cccc(C(F)(F)F)c1)N1C(=O)[C@@H](N2C(=O)OC[C@@H]2c2ccccc2)[C@H]1/C=C/c1ccccc1)NC1CCN(Cc2ccccc2)CC1 | 55.3% (inactive)
25 | CN(C)c1ccc(N=Nc2cccc3ccccc23)cc1 | 77.4% (inactive)
26 | Cc1c(C(=O)Nc2ccccc2F)sc2c(=O)[nH]cnc12 | 83.2% (inactive)
27 | Cc1ccc2cccc(OC(=O)Nc3cccc(C(F)(F)F)c3)c2n1 | 67% (inactive)
28 | COC(=O)c1cncc(C(=O)Nc2ccc(-n3cnc4ccccc43)cc2)c1 | 93.7% (inactive)
29 | O=C1Nc2ccc(Cl)cc2/C1=N/c1nc(-c2ccc(F)cc2)cs1 | -36.7% (active)
30 | Cn1c(=O)c2[nH]c(CC(=O)O)nc2n(C)c1=O | 110% (inactive)
31 | O=C(NC(=S)Nc1ccccn1)c1ccccc1 | 95.8% (inactive)
32 | C=C(CNCCO)[C@@H]1CC[C@]2(CO)CC[C@]3(C)[C@H](CC[C@@H]4[C@@]5(C)CCC(NCCc6ccc(O)cc6)C(C)(C)[C@@H]5CC[C@]43C)[C@@H]12 (some centres not stated) | -52.2% (active)
33 | COc1cc2c(-c3cc4c(cc3CNCCc3ccc5c(c3)OCO5)OCO4)cccc2c(OC)c1O | 71.3% (inactive)
34 | Nc1ccc(Sc2ccc([N+](=O)[O-])c3nonc23)cc1 | 42.8% (inactive)
35 | CCOC(=O)c1ccc(Nc2sc(C(=O)c3cccc([N+](=O)[O-])c3)c(N)c2C#N)cc1 | 4.04% (active)
36 | CCC1NC(=O)c2cc(S(N)(=O)=O)c(Cl)cc2N1 (configuration not stated) | 120% (inactive)
37 | COc1ccc2nc3cc(Cl)ccc3c(N3CCN(c4nccc(Nc5ccccc5)n4)CC3)c2c1 | 73.8% (inactive)
